YB-1 expr inh: YB-1 expression inhibition | actives 0.37% (n = 30,000) | U2OS, qRT-PCR YB-1 vs CDIP delta delta Cp, 16 h; active compounds read high; zero = DMSO, each unit about twofold | delta delta Cp (YB-1 minus CDIP) (concentration not given with the values);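 active means delta delta Cp rounded down to an integer at or above 3, about 3 SD of DMSO wells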;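 further: higher means less YB-1 transcript or more CDIP transcript relative to DMSO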
ROS inducer: cancer cell ROS induction; ROS induction (% of piperlongumine), % at 10 µM; actives 2% (n = 46,000); U2OS ROS induction, H2DCF-DA fluorescence; in the data active means ROS induction above about 79%, passing the limit was not always enough
Hits are given with their value; 0 = inactive; ? = inconclusive; - = not tested or not shown. Most compounds without a hit are left out; they make up all but 2.1% or so of the library.

SMILES	YB-1 expr inh	ROS inducer
COCCOC(=O)N1C(=O)[C@@]2(c3cc(C#CC4(O)CCCCCC4)ccc31)[C@H](C(=O)N1CCN(c3ncccn3)CC1)[C@H]1C(=O)O[C@H](c3ccccc3)[C@H](c3ccccc3)N1[C@@H]2c1ccc(O)cc1	0	0
NC(=O)CSc1ncnc2c1nnn2Cc1ccc(F)cc1	-	135
C[C@H]1CN([C@@H](C)CO)C(=O)Cc2cc(NC(=O)Nc3ccccc3)ccc2O[C@@H]1CN(C)CC1CCCCC1	0	0
COCCOC(=O)N1C(=O)[C@@]2(c3cc(C#CCCO)ccc31)[C@H](C(=O)N1CCN(c3ncccn3)CC1)[C@H]1C(=O)O[C@H](c3ccccc3)[C@H](c3ccccc3)N1[C@@H]2c1ccccc1OCCO	0	166
Cn1cc(Cl)c(C(=O)N2CCc3ccccc3C2)n1	-	0
Cc1noc(C)c1S(=O)(=O)Nc1cccc2c1O[C@@H](CN(C)Cc1ccc(-c3ccccc3)cc1)[C@@H](C)CN([C@@H](C)CO)C2=O	0	0
O=C(NC1CCCCCC1)c1ccc2c(c1)OCO2	-	0
COc1cccc(C(=O)Nc2ccc(NC(=O)C3CCCCC3C(=O)O)cc2)c1 (stereo not given)	-	0
C[C@H](CO)N1C[C@H](C)[C@H](CN(C)S(=O)(=O)c2cccs2)OCc2cn(nn2)CCCC1=O	0	0
Cc1noc(COc2ccccc2)c1C(=O)Sc1ccc(F)cc1F	0	0
COc1cc(C(=O)OCC2(O)COC(OCC3OC(Oc4c(OC)cc(CO)cc4OC)C(O)C(O)C3O)C2O)cc(OC)c1O (stereo not given)	7.1	0
CCCC(=O)Nc1ccc(-c2cn3ccccc3n2)cc1	-	0
Cc1ccc(N2CCN(C(=O)Cn3nc(Cc4cccnc4)c4ccccc4c3=O)CC2C)cc1 (stereo not given)	-	0
C[C@@H]1CN([C@@H](C)CO)C(=O)c2cccc(NC(=O)CCCCCC(=O)Nc3ccccc3N)c2O[C@H]1CN(C)Cc1ccc(Cl)c(Cl)c1	0	154
C[C@@H]1CN([C@@H](C)CO)C(=O)Cc2cc(NC(=O)Cc3cn(C)c4ccccc34)ccc2O[C@@H]1CN(C)Cc1ccc(Oc2ccccc2)cc1	0	122
O=C(Nc1ccc(C(F)(F)F)cc1)c1cnc(N2CCN(c3ccccn3)CC2)c2ccccc12	-	96
Cc1noc(C)c1NC(=O)N(C)C[C@H]1Oc2ccc(NS(=O)(=O)c3cccs3)cc2C(=O)N([C@H](C)CO)C[C@H]1C	0	0
COC(=O)c1sccc1-c1ccc(-c2ccn(S(=O)(=O)c3ccc(Cl)cc3)n2)o1	-	0
O=C(/C=C/c1ccccc1)Nc1ccc(N2CCN(c3ccc(C(F)(F)F)cn3)CC2)nc1	-	0
CN(C)C(=O)[C@]1(Cc2ccccc2)N=C(c2ccc(OCCCO)cc2)O[C@@H]1c1ccccc1	0	0
CC(C)Cc1ccc(C(C)C(=O)Nc2ccc(Cl)cc2)cc1 (stereo not given)	-	0
C[C@@H]1CN([C@@H](C)CO)C(=O)c2cccc(NC(=O)CCCCCC(=O)Nc3ccccc3N)c2O[C@H]1CN(C)Cc1ccc(Oc2ccccc2)cc1	0	133
CCOC(=O)C1=CN(c2ccc(C)cc2)C=C(C(=O)OCC)C1c1cccs1	-	112
COc1cc(CO)ccc1OCC(=O)Nc1ccc(C)cc1	-	122
CCCCc1nc(OCC(=O)c2ccccc2)c(C#N)c2c1COC(C)(C)C2	-	0
SMILES	YB-1 expr inh	ROS inducer
COCCOC(=O)N1C(=O)[C@@]2(c3ccccc31)[C@H](c1ccccc1OCCO)N1[C@H](c3ccccc3)[C@H](c3ccccc3)OC(=O)[C@H]1[C@@H]2C(N)=O	0	?
C=CCN1C(=O)[C@@]2(O[C@@H](CCn3cc(CCO)nn3)[C@H]([Si](C)(C)c3ccc(OC)cc3)[C@H]2C)c2ccccc21	0	0
C[C@H](CO)N1C[C@H](C)[C@@H](CN(C)Cc2ccc(Oc3ccccc3)cc2)Oc2ccc(NC(=O)Cc3cn(C)c4ccccc34)cc2C1=O	0	113
Cn1cnnc1S/C=C/C(=O)c1ccc(Cl)cc1	0	0
CCCN(CCC)C(=O)Cn1c(SCc2cccc(Cl)c2)nc2ccncc21	-	0
Cc1ccc(Cn2c(C)c3cn[nH]c(=O)c3c2C)cc1	-	0
CCOC(=O)c1cnc2c(ccc3ccccc32)c1NCc1ccco1	-	0
C[C@@H]1CN([C@H](C)CO)C(=O)CCCn2cc(nn2)CO[C@@H]1CN(C)S(=O)(=O)c1cccs1	0	89
Cc1ccc(S(=O)(=O)Nc2cccc3c2O[C@@H](CN(C)Cc2ccc(Oc4ccccc4)cc2)[C@H](C)CN([C@@H](C)CO)C3=O)cc1	0	0
C=CCNC(=O)c1cc2c(=O)n3ccccc3nc2n(CCC)c1=N	-	0
O=C1N(Cc2ccccc2)Cc2ccccc2[C@@H]2OC(c3ccc(OCCCO)cc3)=N[C@]12CCS(=O)(=O)c1ccccc1	0	?
CC(=O)c1cccc(NC(=O)CSc2nc(N3CCCCC3)nc(N3CCCCC3)n2)c1	-	0
